# Laboratory results from PubChem BioAssay AID504546 (Broad Institute, 2011).
# Inconclusive results are not listed. A number with no mark means an inactive call.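 The calls were made as follows: active = every repeat run fits a falling-signal curve with half-maximal potency within ten times top tested dose; inconclusive = runs disagree, or flat moderate drop, or poor fit; inactive = every run inactive, including signal moving upward.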
# Test: ADP-Glo luciferase signal interference – biochemical, luminescence, cherry-picked samples, set 2, artefact control for CDK5 inhibitor project, dose response (AID 504546);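 also: 0% = DMSO wells and -100% = wells lacking ADP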
# Conditions: ADP-Glo detection reagent counter screen, 5 uM ADP; series mostly up to 30 µM; activity change, negative = inhibition: at the top concentration
row,SMILES,"activity change, negative = inhibition [%]"
1,CC(C)n1cnc2c(Nc3cccc(Cl)c3)nc(NCCCO)nc21,-8.77
2,COc1cc(OC)cc(C(=O)NNC(=O)c2ccccn2)c1,7.72
3,CCc1ncc(/C=C2\C(=O)Nc3ccccc32)[nH]1,6.92
4,Nc1nc(Nc2ccccc2)nc(NCCO)c1[N+](=O)[O-],16.5
5,O=C(c1ccc2c(c1)OCCO2)N1CCN(c2ccccn2)CC1,14.4
6,Cc1nn(-c2nccs2)c2c1C(=O)CC(C)(C)C2Br (stereo unspecified),16
7,COc1cc(/C=N/Nc2ccc(C(F)(F)F)cn2)cc(OC)c1O,1.2
8,O=[N+]([O-])c1ccc2c(c1)-c1ccccc1C2=NO,7.51
9,COc1ccc(Nc2nccc(-c3cccc(N)c3)n2)cc1,-4.84
10,Cc1nn(-c2ncccn2)c2c1C(=O)CC(C)(C)C2Br (stereo unspecified),5.02
11,Cc1ccc(Nc2nc(NCCO)nc3c2cnn3C)cc1Cl,-8.75
12,Nc1ccc(-c2cnc(N)c(C(=O)c3cccnc3)n2)cn1,-4.42
13,Cc1ccc2[nH]c(C(F)(F)F)cc(=O)c2c1,14.9
14,CCc1c(Nc2ccccc2Cl)nc(N)[nH]c1=O,-6.75
15,Cc1cccc(Nc2nc(N)c([N+](=O)[O-])c(NCCO)n2)c1,-6.98
16,N#Cc1c(N)n(C2OC(CO)C(O)C2O)c2ncnc(N)c12 (stereo unspecified),7.26
17,COc1cccc(C(=O)c2sc(NC(C)C)nc2N)c1,6.22
18,Cc1ccc(C(=O)O/N=C(\N)c2ccccn2)cc1C,14
19,COc1cc2ccccc2ccc1=NO,15.2
20,CCNc1nc(Nc2ccc(C)c(Cl)c2)c2cnn(C)c2n1,13.5
21,COc1ccc2nc3c(cc2c1)c(NC(=O)C1CCCO1)nn3CC(C)C (stereo unspecified),16.2
